# Records with an inconclusive call do not appear. The source made the active and inactive calls. The calls were made as follows, unless noted: active = hit-call score of the fitted dose curve at least 0.9, where 1 is the maximum; inconclusive = response in the unintended direction; inactive = score below 0.9.
# Legend:
# [1] = target: human Retinoic Acid Receptor beta (RARb), RARB (gene 5915) (UniProt P10826); test: ATG_RARb_TRANS: Attagene TRANS-FACTORIAL HepG2 Assay for human Retinoic Acid Receptor beta (AID 2283004)
# human Retinoic Acid Receptor beta (RARb), RARB (gene 5915), sequence (P10826 whole entry, looked up, the tested form may be a part): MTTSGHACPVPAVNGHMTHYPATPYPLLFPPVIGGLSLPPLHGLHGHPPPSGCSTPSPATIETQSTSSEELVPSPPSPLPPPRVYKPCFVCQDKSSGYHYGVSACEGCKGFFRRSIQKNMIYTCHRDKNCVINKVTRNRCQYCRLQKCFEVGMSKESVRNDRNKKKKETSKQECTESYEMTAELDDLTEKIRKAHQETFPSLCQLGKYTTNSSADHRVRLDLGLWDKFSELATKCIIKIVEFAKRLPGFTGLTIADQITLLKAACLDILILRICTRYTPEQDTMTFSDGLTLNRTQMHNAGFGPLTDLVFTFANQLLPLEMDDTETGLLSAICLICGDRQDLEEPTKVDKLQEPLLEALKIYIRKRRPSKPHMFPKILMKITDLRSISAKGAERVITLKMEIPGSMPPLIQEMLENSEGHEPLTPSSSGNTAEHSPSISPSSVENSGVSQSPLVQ
# How it was run: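 Readout is reporter mRNA induction: RNA reverse-transcribed, PCR-amplified, FAM-labelled, HpaI-cut and resolved by capillary electrophoresis. Transiently transfected HepG2 cells carrying exogenous NR–Gal4 chimeras were dosed for 24 h; activity fitted upward relative to DMSO.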
# [2] = target: Retinoic acid receptor alpha (Homo sapiens) (UniProt P10276); test: ATG_RARa_TRANS: Attagene TRANS-FACTORIAL HepG2 Assay for human Retinoic Acid Receptor alpha (RARa) (AID 2283005)
# Retinoic acid receptor alpha (Homo sapiens), sequence (P10276 whole entry, looked up, the tested form may be a part): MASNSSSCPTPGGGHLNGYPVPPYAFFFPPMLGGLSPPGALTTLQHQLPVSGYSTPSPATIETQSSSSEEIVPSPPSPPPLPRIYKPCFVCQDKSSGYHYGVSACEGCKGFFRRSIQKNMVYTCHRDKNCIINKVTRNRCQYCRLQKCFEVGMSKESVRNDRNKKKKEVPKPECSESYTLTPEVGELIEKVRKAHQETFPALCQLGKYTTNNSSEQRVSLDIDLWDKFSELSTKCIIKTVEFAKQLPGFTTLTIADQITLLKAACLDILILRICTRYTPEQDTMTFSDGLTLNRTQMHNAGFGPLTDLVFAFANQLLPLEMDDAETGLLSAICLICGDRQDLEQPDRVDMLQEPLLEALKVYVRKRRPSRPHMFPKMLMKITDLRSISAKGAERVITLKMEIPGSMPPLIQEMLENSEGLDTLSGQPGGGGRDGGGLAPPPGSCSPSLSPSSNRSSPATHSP
# How it was run: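 Reporter transcripts, measured by RT-PCR with fluorescent labeling and capillary electrophoresis after 24 h dosing, reflect activity of an exogenous human RARa–GAL4 fusion in transiently transfected HepG2. Fitted for increase relative to DMSO.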
# [3] = target: Peroxisome proliferator-activated receptor gamma (Homo sapiens) (UniProt P37231); test: ATG_PPARg_TRANS: Attagene TRANS-FACTORIAL HepG2 Assay for human Peroxisome Proliferator-activated Receptor-gamma (PPARg) (AID 2283007)
# Peroxisome proliferator-activated receptor gamma (Homo sapiens), sequence (P37231 whole entry, looked up, the tested form may be a part): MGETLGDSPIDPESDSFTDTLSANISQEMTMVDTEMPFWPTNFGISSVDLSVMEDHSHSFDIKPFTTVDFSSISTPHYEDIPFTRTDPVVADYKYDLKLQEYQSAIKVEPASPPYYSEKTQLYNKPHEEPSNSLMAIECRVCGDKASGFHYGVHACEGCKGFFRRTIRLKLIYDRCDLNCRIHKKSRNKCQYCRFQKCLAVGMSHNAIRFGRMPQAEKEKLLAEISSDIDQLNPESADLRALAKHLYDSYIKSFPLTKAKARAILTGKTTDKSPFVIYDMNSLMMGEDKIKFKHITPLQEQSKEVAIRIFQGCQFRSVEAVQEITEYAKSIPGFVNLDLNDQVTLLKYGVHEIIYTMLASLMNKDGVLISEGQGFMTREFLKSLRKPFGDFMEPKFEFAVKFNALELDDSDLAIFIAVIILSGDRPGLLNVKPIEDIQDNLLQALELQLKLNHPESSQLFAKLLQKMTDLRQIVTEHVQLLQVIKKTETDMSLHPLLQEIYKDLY
# How it was run: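 HepG2 cells transiently transfected with multiplexed GAL4-UAS reporter units and exogenous chimeric NR-Gal4 proteins; reporter mRNA quantified after 24 h compound exposure by RT-PCR, fluorescent labelling, HpaI digestion and capillary electrophoresis; gain-of-signal fitted versus DMSO baseline.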
# [4] = target: Nuclear receptor subfamily 1 group I member 2 (Homo sapiens) (UniProt O75469); test: ATG_PXR_TRANS: Attagene TRANS-FACTORIAL HepG2 Assay for human Pregnane X Receptor (PXR) (AID 2283008)
# Nuclear receptor subfamily 1 group I member 2 (Homo sapiens), sequence (O75469 whole entry, looked up, the tested form may be a part): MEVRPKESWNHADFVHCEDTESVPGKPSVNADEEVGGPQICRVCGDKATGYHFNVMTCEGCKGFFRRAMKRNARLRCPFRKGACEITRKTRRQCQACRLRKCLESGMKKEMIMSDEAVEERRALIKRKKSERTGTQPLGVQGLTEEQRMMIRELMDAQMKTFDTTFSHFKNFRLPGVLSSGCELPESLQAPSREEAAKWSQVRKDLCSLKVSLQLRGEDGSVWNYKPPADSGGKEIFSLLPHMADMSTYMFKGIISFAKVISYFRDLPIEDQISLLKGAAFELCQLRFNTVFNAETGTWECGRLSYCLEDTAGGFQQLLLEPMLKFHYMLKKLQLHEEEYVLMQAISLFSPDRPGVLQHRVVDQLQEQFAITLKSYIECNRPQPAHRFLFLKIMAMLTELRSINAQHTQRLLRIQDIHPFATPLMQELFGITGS
# How it was run: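 HepG2 cells transiently transfected with GAL4-UAS reporter units and PXR-Gal4 chimera, exposed 24 h. Reporter mRNA quantified by RT-PCR, fluorescent labelling, HpaI digestion and capillary electrophoresis; gain of signal vs DMSO.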
# [5] = target: human Retinoic Acid Receptor gamma (RARg), RARG (gene 5916) (UniProt P13631); test: ATG_RARg_TRANS: Attagene TRANS-FACTORIAL HepG2 Assay for human Retinoic Acid Receptor gamma (RARg) (AID 2283009);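 as to AC50: AC50 is for reporter induction above DMSO meaning RARg activation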
# human Retinoic Acid Receptor gamma (RARg), RARG (gene 5916), sequence (P13631 whole entry, looked up): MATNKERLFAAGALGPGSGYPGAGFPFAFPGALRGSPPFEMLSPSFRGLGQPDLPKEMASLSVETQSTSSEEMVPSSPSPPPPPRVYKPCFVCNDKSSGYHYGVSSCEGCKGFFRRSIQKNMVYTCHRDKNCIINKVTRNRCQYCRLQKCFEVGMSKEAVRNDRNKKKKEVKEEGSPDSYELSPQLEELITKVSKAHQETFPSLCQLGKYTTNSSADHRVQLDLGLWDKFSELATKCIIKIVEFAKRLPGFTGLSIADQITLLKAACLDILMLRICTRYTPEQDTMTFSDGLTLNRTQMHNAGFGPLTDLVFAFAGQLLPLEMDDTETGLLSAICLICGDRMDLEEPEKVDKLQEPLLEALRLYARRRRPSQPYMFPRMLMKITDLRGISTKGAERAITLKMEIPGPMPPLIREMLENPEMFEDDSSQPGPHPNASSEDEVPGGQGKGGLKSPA
# How it was run: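 Transient transfection of HepG2 with multi-reporter constructs, then 24 h chemical treatment. Total RNA isolated, reverse-transcribed, PCR-amplified, fluorescently labelled and resolved by capillary electrophoresis; activity scored as mRNA induction versus DMSO.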
# [6] = target: human RAR-related Orphan Receptor beta (RORb), RORB (gene 6096) (UniProt Q92753); test: ATG_RORb_TRANS: Attagene TRANS-FACTORIAL HepG2 Assay for human RAR-related Orphan Receptor beta (RORb) (AID 2283010)
# How it was run: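 Readout is reporter-gene mRNA induction, detected as fluorescence after RT-PCR and capillary electrophoresis, fitted for gain of signal against DMSO controls. Transiently transfected HepG2 liver cells carrying GAL4-UAS reporter constructs were treated for 24 hours.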
# [7] = target: human RAR-related Orphan Receptor gamma (RORg), RORC (gene 6097) (UniProt P51449); test: ATG_RORg_TRANS: Attagene TRANS-FACTORIAL HepG2 Assay for human RAR-related Orphan Receptor gamma (RORg) (AID 2283011)
# human RAR-related Orphan Receptor gamma (RORg), RORC (gene 6097), sequence (P51449 whole entry, looked up, the tested form may be a part): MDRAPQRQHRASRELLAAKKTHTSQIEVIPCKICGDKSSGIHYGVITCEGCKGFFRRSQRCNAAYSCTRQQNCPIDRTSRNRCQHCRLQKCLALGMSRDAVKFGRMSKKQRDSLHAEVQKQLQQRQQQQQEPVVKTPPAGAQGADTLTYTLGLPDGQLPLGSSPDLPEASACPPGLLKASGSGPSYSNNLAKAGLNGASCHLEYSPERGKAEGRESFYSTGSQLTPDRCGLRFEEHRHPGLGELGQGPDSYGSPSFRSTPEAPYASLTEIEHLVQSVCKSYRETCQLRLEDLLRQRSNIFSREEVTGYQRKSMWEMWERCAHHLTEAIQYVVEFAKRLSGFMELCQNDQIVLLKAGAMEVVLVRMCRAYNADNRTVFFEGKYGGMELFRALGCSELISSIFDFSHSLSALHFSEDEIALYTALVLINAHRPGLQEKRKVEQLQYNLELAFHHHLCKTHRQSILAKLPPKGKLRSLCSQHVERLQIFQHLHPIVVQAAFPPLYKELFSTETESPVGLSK
# How it was run: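 Transient MRTU transfection of HepG2 (TRANS format, exogenous NR-Gal4 chimera). 24 h dosing. Total RNA → oligo(dT) RT → PCR → 6-FAM labelling → HpaI cut → CE. Gain vs DMSO.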
# [8] = target: Retinoic acid receptor RXR-alpha (Homo sapiens) (UniProt P19793); test: ATG_RXRa_TRANS: Attagene TRANS-FACTORIAL HepG2 Assay for human Retinoid X Receptor alpha (RXRa) (AID 2283012)
# Retinoic acid receptor RXR-alpha (Homo sapiens), sequence (P19793 whole entry, looked up, the tested form may be a part): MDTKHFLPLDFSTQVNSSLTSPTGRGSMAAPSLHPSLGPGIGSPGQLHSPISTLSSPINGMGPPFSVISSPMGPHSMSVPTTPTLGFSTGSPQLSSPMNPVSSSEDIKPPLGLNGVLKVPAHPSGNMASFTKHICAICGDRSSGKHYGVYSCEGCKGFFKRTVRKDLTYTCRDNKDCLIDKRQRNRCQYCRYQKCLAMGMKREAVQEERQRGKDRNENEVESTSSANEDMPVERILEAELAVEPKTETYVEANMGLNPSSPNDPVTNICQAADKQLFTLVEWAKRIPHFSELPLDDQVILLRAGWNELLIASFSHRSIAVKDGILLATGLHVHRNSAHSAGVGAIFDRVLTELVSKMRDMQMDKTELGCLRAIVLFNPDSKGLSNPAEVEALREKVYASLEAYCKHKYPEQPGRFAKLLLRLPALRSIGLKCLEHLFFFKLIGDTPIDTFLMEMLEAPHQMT
# How it was run: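 Transient transfection of human HepG2 with multiple GAL4-UAS reporter constructs; 24 h compound exposure; total RNA isolated, reverse-transcribed, PCR-amplified, 6-FAM labelled, HpaI-cut, resolved by capillary electrophoresis. Positive-direction fit versus DMSO.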
# [9] = target: human Retinoid X Receptor beta (RXRb), RXRB (gene 6257) (UniProt P28702); test: ATG_RXRb_TRANS: Attagene TRANS-FACTORIAL HepG2 Assay for human Retinoid X Receptor beta (RXRb) (AID 2283013)
# How it was run: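 Transfect HepG2 with GAL4-UAS multi-reporter constructs (chimeric NR-Gal4, TRANS format); dose compound 24 h; isolate RNA, RT-PCR, FAM primer extension, HpaI digest; quantify by capillary electrophoresis; positive direction vs DMSO.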
# [10] = read-out: Intercellular Adhesion Molecule 1 (ICAM1), ICAM1 (gene 3383); test: BSK_3C_ICAM1: BioMAP Diversity Plus: 3C Assay for Intercellular Adhesion Molecule 1 (ICAM1) Biomarker Activity (AID 2283003; active = hit-call score of the fitted dose curve at least 0.9, where 1 is the maximum; inactive = score below 0.9); conditions: primary human endothelial cells (HUVEC); actives raise or lower the signal
# How it was run: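 ICAM-1 levels measured by ELISA after HUVEC cultures in the 3C system had been dosed for 24 h. Gain or loss of signal relative to DMSO was fitted in both directions.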
# [11] = BSK_3C_Proliferation: Cell Proliferation Assessment in the BioMAP Diversity Plus: 3C Assay (AID 2283006; active = hit-call score of the fitted dose curve at least 0.9, where 1 is the maximum; inactive = score below 0.9;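 as to AC50: potency may reflect either rise or fall in cell number versus DMSO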); conditions: primary human endothelial cells (HUVEC)
# How it was run: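 Read-out is total protein by SRB absorbance at 560 nm, taken as a proxy for relative cell number. Primary human umbilical vein endothelium cultured below confluence was dosed for 48 h, TCA-fixed and SRB-stained; curves were fitted bidirectionally versus DMSO.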
# [12] = target: human Thyroid Receptor alpha (THRa1), THRA (gene 7067) (UniProt P10827); test: ATG_THRa1_TRANS: Attagene TRANS-FACTORIAL HepG2 Assay for human Thyroid Receptor alpha (THRa1) (AID 2283014)
# human Thyroid Receptor alpha (THRa1), THRA (gene 7067), sequence (P10827 whole entry, looked up, the tested form may be a part): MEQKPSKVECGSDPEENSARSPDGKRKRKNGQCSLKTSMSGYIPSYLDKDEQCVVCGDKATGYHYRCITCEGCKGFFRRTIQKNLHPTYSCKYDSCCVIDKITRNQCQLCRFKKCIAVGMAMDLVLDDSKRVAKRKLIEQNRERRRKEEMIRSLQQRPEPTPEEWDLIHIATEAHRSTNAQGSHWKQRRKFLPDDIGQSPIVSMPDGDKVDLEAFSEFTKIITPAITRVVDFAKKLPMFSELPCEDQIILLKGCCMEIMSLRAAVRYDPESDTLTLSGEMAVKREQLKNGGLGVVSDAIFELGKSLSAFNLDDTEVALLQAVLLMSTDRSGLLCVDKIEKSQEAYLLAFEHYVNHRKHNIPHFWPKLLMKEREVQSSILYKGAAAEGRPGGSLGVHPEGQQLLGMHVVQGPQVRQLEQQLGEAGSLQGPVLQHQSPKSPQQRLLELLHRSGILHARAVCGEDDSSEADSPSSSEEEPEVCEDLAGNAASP
# How it was run: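 Transient HepG2 transfection, NR-Gal4 chimera driving GAL4-UAS reporters; 24 h compound exposure; total RNA, oligo(dT) RT, PCR, fluorescent primer extension, capillary electrophoresis. Upward direction vs DMSO control.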
# [13] = read-out: E-selectin (Homo sapiens) (UniProt P16581); test: BSK_3C_Eselectin: BioMAP Diversity Plus: 3C Assay for Eselectin Biomarker Activity (AID 2283015; active = hit-call score of the fitted dose curve at least 0.9, where 1 is the maximum; inactive = score below 0.9;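 as to outcome: cell surface E-selectin protein quantified by ELISA 24 h after dosing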); conditions: primary human endothelial cells (HUVEC); actives raise or lower the signal
# How it was run: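 HUVEC, 3C stimulation; compound exposure 24 h; E-selectin by ELISA; gain- or loss-of-signal fitted bidirectionally vs DMSO baseline.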
# [14] = read-out: Interleukin-1 alpha (IL1a), IL1A (gene 3552); test: BSK_BE3C_IL1a: BioMAP Diversity Plus: BE3C Assay for Interleukin-1 alpha (IL1a) Biomarker Activity (AID 2283016; active = hit-call score of the fitted dose curve at least 0.9, where 1 is the maximum; inactive = score below 0.9); conditions: primary human bronchial epithelial cells; actives raise or lower the signal
# How it was run: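 BE3C primary human bronchial epithelium; cpd 24 h; IL-1a by ELISA; bidirectional fit vs DMSO; parallel SRB (0.1% SRB, 10% TCA fix, 560 nm) for cytotoxicity.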
# [15] = read-out: Monocyte Chemoattractant Protein-1 (MCP1), CCL2 (gene 6347); test: BSK_4H_MCP1: BioMAP Diversity Plus: 4H Assay for Monocyte Chemoattractant Protein-1 (MCP1) Biomarker Activity (AID 2283018; active = hit-call score of the fitted dose curve at least 0.9, where 1 is the maximum; inactive = score below 0.9); conditions: primary human endothelial cells (HUVEC); actives raise or lower the signal
# How it was run: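 ELISA read-out of MCP-1 from human vascular endothelial primary cells taken at 24 hours after compound exposure. Activity was fitted in both directions relative to DMSO, which served as negative control.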
# [16] = read-out: Human Leukocyte Antigen - DR isotype (HLADR), HLA-DRA (gene 3122); test: BSK_3C_HLADR: BioMAP Diversity Plus: 3C Assay for Human Leukocyte Antigen - DR isotype (HLADR) Biomarker Activity (AID 2283019; active = hit-call score of the fitted dose curve at least 0.9, where 1 is the maximum; inactive = score below 0.9;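 as to outcome: ELISA of cell-surface HLA-DR on HUVEC 24 h after dosing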); conditions: primary human endothelial cells (HUVEC); actives raise or lower the signal
# How it was run: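 HUVEC, 3C stimulation, 24 h post-dose; HLA-DR by ELISA; bidirectional curve fit vs DMSO baseline; gain or loss of signal scored.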
# [17] = read-out: Interleukin-8 (IL8), CXCL8 (gene 3576); test: BSK_3C_IL8: BioMAP Diversity Plus: 3C Assay for Interleukin-8 (IL8) Biomarker Activity (AID 2283020; active = hit-call score of the fitted dose curve at least 0.9, where 1 is the maximum; inactive = score below 0.9); conditions: primary human endothelial cells (HUVEC); actives raise or lower the signal
# How it was run: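 ELISA read-out of IL-8 from human umbilical vein endothelium, measured 24 h after chemical dosing. Activity is expressed relative to DMSO negative control, with both increases and decreases fitted.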
# [18] = target: human Vitamin D Receptor (VDR), VDR (gene 7421) (UniProt P11473); test: ATG_VDR_TRANS: Attagene TRANS-FACTORIAL HepG2 Assay for human Vitamin D Receptor (VDR) (AID 2283022)
# How it was run: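 RT-PCR/capillary electrophoresis read-out of reporter mRNA induction in transiently transfected HepG2; 24 h dosing; chimeric NR-Gal4 (TRANS format); gain-of-signal fit against DMSO baseline.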
# [19] = target: human Peroxisome Proliferator-activated Receptor delta (PPARd), PPARD (gene 5467) (UniProt Q03181); test: ATG_PPARd_TRANS: Attagene TRANS-FACTORIAL HepG2 Assay for human Peroxisome Proliferator-activated Receptor delta (PPARd) (AID 2283002)
# human Peroxisome Proliferator-activated Receptor delta (PPARd), PPARD (gene 5467), sequence (Q03181 whole entry, looked up, the tested form may be a part): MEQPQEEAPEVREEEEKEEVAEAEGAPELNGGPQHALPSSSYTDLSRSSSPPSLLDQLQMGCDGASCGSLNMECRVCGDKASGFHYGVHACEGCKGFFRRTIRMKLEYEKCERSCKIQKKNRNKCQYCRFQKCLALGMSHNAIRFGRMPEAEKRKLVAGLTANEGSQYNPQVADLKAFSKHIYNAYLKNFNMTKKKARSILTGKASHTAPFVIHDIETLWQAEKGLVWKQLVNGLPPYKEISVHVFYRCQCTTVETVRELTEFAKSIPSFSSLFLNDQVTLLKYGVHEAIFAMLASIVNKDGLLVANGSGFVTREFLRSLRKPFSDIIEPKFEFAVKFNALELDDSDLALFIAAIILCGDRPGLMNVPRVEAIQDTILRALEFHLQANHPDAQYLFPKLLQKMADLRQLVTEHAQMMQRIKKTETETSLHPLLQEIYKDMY
# How it was run: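 Read-out is induced reporter mRNA, quantified by RT-PCR with fluorescent labelling and capillary electrophoresis after 24 h dosing. Cells are HepG2 transiently carrying multiple GAL4-UAS reporter units driven by exogenous NR-GAL4 chimeras; DMSO serves as baseline.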
# E-selectin (Homo sapiens), sequence (P16581 whole entry, looked up): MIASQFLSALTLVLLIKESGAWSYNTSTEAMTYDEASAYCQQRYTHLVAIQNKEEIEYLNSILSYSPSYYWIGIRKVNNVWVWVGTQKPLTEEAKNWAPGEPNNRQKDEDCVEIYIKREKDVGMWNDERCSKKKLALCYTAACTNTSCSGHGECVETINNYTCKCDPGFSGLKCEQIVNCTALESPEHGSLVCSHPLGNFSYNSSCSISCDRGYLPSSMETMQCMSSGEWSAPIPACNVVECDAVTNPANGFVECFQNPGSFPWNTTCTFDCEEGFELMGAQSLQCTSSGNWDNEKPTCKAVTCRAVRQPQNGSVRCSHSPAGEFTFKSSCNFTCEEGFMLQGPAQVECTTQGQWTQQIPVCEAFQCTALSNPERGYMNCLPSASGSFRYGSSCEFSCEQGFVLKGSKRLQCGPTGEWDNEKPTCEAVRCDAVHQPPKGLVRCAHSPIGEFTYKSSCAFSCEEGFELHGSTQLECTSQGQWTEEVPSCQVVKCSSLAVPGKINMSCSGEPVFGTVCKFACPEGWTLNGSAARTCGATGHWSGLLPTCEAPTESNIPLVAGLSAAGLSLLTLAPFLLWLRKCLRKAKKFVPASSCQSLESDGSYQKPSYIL
compound,measurement,setting,value
Cc1c(C)c([N+](=O)[O-])c(C(C)(C)C)c([N+](=O)[O-])c1C,outcome,[1],inactive
same,outcome,[2],inactive
same,outcome,[3],inactive
same,AC50,[4],2 µM (active)
same,outcome,[5],inactive
same,outcome,[6],inactive
same,outcome,[7],inactive
same,AC50,[8],12.7 µM (active)
same,AC50,[9],1.7 µM (active)
CC(C)(c1cc(Br)c(OCCO)c(Br)c1)c1cc(Br)c(OCCO)c(Br)c1,AC50,[10],28 µM (active)
same,outcome,[1],inactive
same,outcome,[2],inactive
same,AC50,[11],11.9 µM (active)
same,AC50,[4],1.71 µM (active)
same,AC50,[5],0.454 µM (active)
same,AC50,[8],81 µM (active)
same,outcome,[12],inactive
same,AC50,[13],16.2 µM (active)
same,outcome,[14],inactive
same,AC50,[15],5.24 µM (active)
same,AC50,[16],18.6 µM (active)
same,AC50,[17],16.2 µM (active)
same,outcome,[18],inactive
Cc1ccc(OC(=O)CC(C)C)cc1,outcome,[19],inactive
same,outcome,[7],inactive
same,outcome,[8],inactive
same,outcome,[9],inactive
same,outcome,[12],inactive
CCCCNc1ccc(NCCCC)c2c1C(=O)c1ccccc1C2=O,outcome,[10],inactive
same,outcome,[11],inactive
same,outcome,[3],inactive
same,outcome,[4],inactive
same,outcome,[7],inactive
same,outcome,[12],inactive
same,outcome,[13],inactive
same,outcome,[14],inactive
same,AC50,[15],0.00419 µM (active)
same,outcome,[16],inactive
same,outcome,[17],inactive
CC1(C)O[C@@H]2C[C@H]3[C@@H]4C[C@H](F)C5=CC(=O)C=C[C@]5(C)[C@@]4(F)[C@@H](O)C[C@]3(C)[C@]2(C(=O)CO)O1,outcome,[19],inactive
same,outcome,[4],inactive
same,outcome,[8],inactive
same,outcome,[9],inactive
same,outcome,[12],inactive
same,outcome,[18],inactive
O=C1CCCN1CCO,outcome,[10],inactive
same,outcome,[11],inactive
same,outcome,[4],inactive
same,outcome,[6],inactive
same,outcome,[7],inactive
same,outcome,[12],inactive
same,outcome,[13],inactive
same,outcome,[14],inactive
same,outcome,[15],inactive
same,outcome,[16],inactive
same,outcome,[17],inactive
same,outcome,[18],inactive
O=C1CCC(=O)N1Cl,outcome,[19],inactive
same,outcome,[4],inactive
same,outcome,[8],inactive
same,outcome,[12],inactive
same,outcome,[18],inactive
CCCCCCCCc1ccc(Nc2ccc(CCCCCCCC)cc2)cc1,outcome,[10],inactive
same,outcome,[1],inactive
same,outcome,[2],inactive
same,outcome,[11],inactive
same,outcome,[3],inactive
same,AC50,[4],1.68 µM (active)
same,outcome,[5],inactive
same,outcome,[8],inactive
same,outcome,[9],inactive
same,outcome,[12],inactive
same,outcome,[13],inactive
same,outcome,[14],inactive
same,outcome,[15],inactive
same,outcome,[16],inactive
same,outcome,[17],inactive
same,outcome,[18],inactive
CCOC(F)(F)C(F)(F)C(F)(F)C(F)(F)F,outcome,[19],inactive
same,outcome,[3],inactive
same,outcome,[4],inactive
same,outcome,[8],inactive
same,outcome,[18],inactive
CC1(C)S[C@@H]2[C@H](NC(=O)COc3ccccc3)C(=O)N2[C@H]1C(=O)O,outcome,[19],inactive
same,outcome,[6],inactive
same,outcome,[18],inactive
Cc1oncc1C(=O)Nc1ccc(C(F)(F)F)cc1,outcome,[19],inactive
same,AC50,[3],41.1 µM (active)
same,outcome,[5],inactive
same,outcome,[8],inactive
same,outcome,[12],inactive
CCOC(=O)N1CCC(=C2c3ccc(Cl)cc3CCc3cccnc32)CC1,outcome,[19],inactive
same,outcome,[8],inactive
same,outcome,[18],inactive
N[C@H]1C(O)O[C@H](CO)[C@H](O)[C@@H]1O (some centres undefined),outcome,[19],inactive
same,outcome,[8],inactive
same,outcome,[12],inactive
CC(C)=CCCC(C)C=O (centres undefined),outcome,[19],inactive
same,outcome,[3],inactive
same,AC50,[4],7.95 µM (active)
same,outcome,[9],inactive
same,outcome,[12],inactive
same,outcome,[18],inactive
CCCCCCCC(C)=O,outcome,[19],inactive
same,outcome,[4],inactive
same,outcome,[5],inactive
same,outcome,[7],inactive
same,outcome,[9],inactive
same,outcome,[12],inactive

# Reference: PubChem BioAssay (EPA / NIEHS)
